Results taken from PubChem BioAssay AID504334 (NMMLSC, 2011).
Values without a mark were called inactive.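 The calls were made as follows: active = response relative to DMSO over 150%; inconclusive = yeast strain with under 70 recorded events; inactive = the rest.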

Assay: yeast AGP1-GFP fluorescence change, single-dose confirmation – cell-based, flow cytometry, S. cerevisiae, cherry pick set 3 (AID 504334);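 also: median GFP fluorescence per well by flow cytometry over the all cells gate; ratio of sample to mean DMSO control signal so DMSO = 100% not 0%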
Conditions: S. cerevisiae AGP1-GFP strain, 3 h, at 10 µM, stronger effect = higher value
In the case of `C/C(O)=C(\C#N)C(=O)Nc1cc(Br)ccc1Br`, the percent response vs DMSO is reported as 100%.
For `CN(C)C(=O)Oc1ccc(Cl)c2cccnc12`, the percent response vs DMSO was 93.4%.
`CN(C)C(=O)Oc1ccnc2cc(Cl)ccc12` gave a percent response vs DMSO of 104%.
`CN1CCN(c2ncnc3ccc(Br)cc23)CC1` gave a percent response vs DMSO of 103%.
For `Cc1ccc2c(c1N)C(=O)c1ccccc1C2=O`, the percent response vs DMSO was 105%.
In the case of `CCN1CCN(c2ncnc3ccc(Br)cc23)CC1`, the percent response vs DMSO is reported as 99.8%.
